# Measurements taken from PubChem BioAssay (NCATS).
# Inconclusive results are not listed. Where a call stands in place of a potency, no number is given. The source holds several records for some structures; these can differ, active in one and inactive in another. Calls of active or inactive are those of the source. Unless noted, the call rests on the fitted dose curve; in most records, active means well fitted curve in the direction sought with a large enough effect; inconclusive means small, poorly fitted or top-dose-only effect, or another doubt; inactive means no such curve, though single readings can be large; an effect the other way counts as inactive or inconclusive.
# How the values were obtained:
# [1] = Primary qHTS for inhibitors of nuclear receptor binding SET domain protein 2 (NSD2) in an isogenic RCH-ACV NSD2 p.E1099K mutant (9B) (AID 1645876); further: nearly all actives have a fitted effect of over 70% in size
# [2] = Primary qHTS for inhibitors of nuclear receptor binding SET domain protein 2 (NSD2) in an RCH-ACV wild type WT cells (2C) (AID 1645877); further: nearly all actives have a fitted effect of over 70% in size; further: potency means the concentration at half of the fitted maximal effect
# [3] = molecular target: Rap guanine nucleotide exchange factor 3 (Homo sapiens) (UniProt O95398); assay: Confirmatory qHTS for antagonist of cAMP-regulated guanine nucleotide exchange factor 3 (EPAC1) (AID 1645880); further: nearly all actives have a fitted effect of over 55% in size
# Summary of the method: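 Released BODIPY-GDP fluoresces less than Rap1-bound BODIPY-GDP; the signal is followed at 480/540 nm at 5-min intervals over 30 min, after 5 min at room temperature. Reactions contain 100 nM EPAC1, 250 nM RAP1B-BODIPY-GDP and 50 uM GDP; results are normalized to ATA and DMSO.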
# [4] = molecular target: Rap guanine nucleotide exchange factor 3 (Homo sapiens) (UniProt O95398); assay: Confirmatory qHTS for agonist of cAMP-regulated guanine nucleotide exchange factor 3 (EPAC1) (AID 1645881);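 further: EPAC1 catalysed release of BODIPY-GDP from Rap1B seen as fluorescence loss; nearly all actives have a fitted effect of over 75% in size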
# [5] = molecular target: Rap guanine nucleotide exchange factor 4 (Homo sapiens) (UniProt Q8WZA2); assay: Confirmatory qHTS for agonist of cAMP-regulated guanine nucleotide exchange factor 4 (EPAC2) (AID 1645884);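 further: nucleotide exchange releases bodipy-GDP from Rap1 and this lowers its fluorescence; nearly all actives have a fitted effect of over 65% in size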
# [6] = molecular target: Rap guanine nucleotide exchange factor 4 (Homo sapiens) (UniProt Q8WZA2); assay: Confirmatory qHTS for antagonist of cAMP-regulated guanine nucleotide exchange factor 4 (EPAC2) (AID 1645885); further: nearly all actives have a fitted effect of over 25% in size; further: potency means the concentration at half of the fitted maximal effect
# [7] = molecular target: Rap guanine nucleotide exchange factor 3 (Homo sapiens) (UniProt O95398); assay: Counterscreen qHTS for antagonist of cAMP-regulated guanine nucleotide exchange factor 3 (EPAC1) (AID 1645888)
# Source text: Assay Provider (PI): Xiaodong Cheng Ph.D. The University of Texas Medical Branch, […], TX MLPCN Grant: NS066510 In multi-cellular eukaryotic organisms, the effects of cAMP are transduced by two ubiquitously-expressed intracellular cAMP receptors, the classic protein kinase A/cAMP-dependent protein kinase (PKA/cAPK) and the more recently discovered exchange protein directly activated by cAMP/cAMP-regulated guanine nucleotide exchange factor (EPAC/cAMP-GEF). Both PKA and EPAC are ubiquitously expressed in all tissues, and an increase in intracellular cAMP levels will lead to the activation of both PKA and EPAC. […] This qHTS will be used to screen the Molecular Libraries Small Molecule Repository (MLSMR) as a concentration-titration series using the NCGC unique quantitative screening (qHTS) platform to find activators for EPAC1. […] Activators are identified by monitoring the change in fluorescence signal as the exchanged free BODIPY-GDP has a reduced fluorescence compared to Rap1-bound BODIPY-GDP. […]
# EPAC1 Counterscreen PROTOCOL TABLE SEQUENCE No. (e.g., 1, 2, 3, etc.); […] […] Fluorescence. (Read 1), Ex/Em = 480 nm / 540 nm. […] Fluorescence. (Read 2), Ex/Em = 480 nm/ 540 nm. […] Fluorescence. (Read 3), Ex/Em = 480 nm / 540 nm. […] Fluorescence. (Read 4), Ex/Em = 480 nm / 540 nm. […]
# [8] = NCATS anti-infectives library activity on HEK293 viability as a counter-qHTS vs the C. elegans viability qHTS (AID 1745854);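 further: HEK293 cells exposed to compounds for 24 hr before the viability read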
# Summary of the method: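 Compound titrations (final up to 41.7 uM) were incubated with HEK293 cells for 24 hr at 37C under 5% CO2. Viable cells were quantified with CellTiter-Glo after 10 min at ambient temperature.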
# [9] = NCATS anti-infectives library activity on the primary C. elegans qHTS viability assay (AID 1745855; calls by dose curve); details: C. elegans worm area imaging, day 7; at 41.8 µM (top of the series)
# Summary of the method: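 Titration-based screen in worms: eggs hatched overnight in M9, L1 larvae fed TOP10 capsules in S medium with compound, incubated 21 °C for 7 days; fluorescent objects gated by size and intensity at days 0, 3 and 7.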
# Chain of Rap guanine nucleotide exchange factor 3 (Homo sapiens) (O95398 whole entry, looked up): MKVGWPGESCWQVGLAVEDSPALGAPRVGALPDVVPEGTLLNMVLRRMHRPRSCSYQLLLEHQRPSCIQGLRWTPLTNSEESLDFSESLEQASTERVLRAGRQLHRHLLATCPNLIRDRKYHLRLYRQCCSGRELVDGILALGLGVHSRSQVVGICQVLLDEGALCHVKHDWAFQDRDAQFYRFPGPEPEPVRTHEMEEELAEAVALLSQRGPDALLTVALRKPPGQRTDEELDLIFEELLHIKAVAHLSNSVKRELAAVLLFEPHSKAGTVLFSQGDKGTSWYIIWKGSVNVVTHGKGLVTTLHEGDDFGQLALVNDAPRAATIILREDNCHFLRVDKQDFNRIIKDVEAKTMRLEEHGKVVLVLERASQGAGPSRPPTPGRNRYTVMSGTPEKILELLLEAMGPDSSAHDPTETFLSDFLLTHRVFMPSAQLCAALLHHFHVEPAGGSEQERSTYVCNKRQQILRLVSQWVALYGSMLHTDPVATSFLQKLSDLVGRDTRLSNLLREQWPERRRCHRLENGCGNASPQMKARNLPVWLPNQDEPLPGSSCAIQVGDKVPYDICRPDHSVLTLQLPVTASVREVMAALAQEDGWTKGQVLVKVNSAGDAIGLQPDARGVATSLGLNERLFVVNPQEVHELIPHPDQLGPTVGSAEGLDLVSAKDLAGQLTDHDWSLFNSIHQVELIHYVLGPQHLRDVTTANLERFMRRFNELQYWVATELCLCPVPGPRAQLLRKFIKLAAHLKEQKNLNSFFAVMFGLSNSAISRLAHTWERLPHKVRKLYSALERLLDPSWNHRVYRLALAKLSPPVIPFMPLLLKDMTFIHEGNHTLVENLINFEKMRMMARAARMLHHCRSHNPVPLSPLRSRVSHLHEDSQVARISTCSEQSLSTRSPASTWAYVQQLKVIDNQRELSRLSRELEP
# Chain of Rap guanine nucleotide exchange factor 4 (Homo sapiens) (Q8WZA2 whole entry, looked up): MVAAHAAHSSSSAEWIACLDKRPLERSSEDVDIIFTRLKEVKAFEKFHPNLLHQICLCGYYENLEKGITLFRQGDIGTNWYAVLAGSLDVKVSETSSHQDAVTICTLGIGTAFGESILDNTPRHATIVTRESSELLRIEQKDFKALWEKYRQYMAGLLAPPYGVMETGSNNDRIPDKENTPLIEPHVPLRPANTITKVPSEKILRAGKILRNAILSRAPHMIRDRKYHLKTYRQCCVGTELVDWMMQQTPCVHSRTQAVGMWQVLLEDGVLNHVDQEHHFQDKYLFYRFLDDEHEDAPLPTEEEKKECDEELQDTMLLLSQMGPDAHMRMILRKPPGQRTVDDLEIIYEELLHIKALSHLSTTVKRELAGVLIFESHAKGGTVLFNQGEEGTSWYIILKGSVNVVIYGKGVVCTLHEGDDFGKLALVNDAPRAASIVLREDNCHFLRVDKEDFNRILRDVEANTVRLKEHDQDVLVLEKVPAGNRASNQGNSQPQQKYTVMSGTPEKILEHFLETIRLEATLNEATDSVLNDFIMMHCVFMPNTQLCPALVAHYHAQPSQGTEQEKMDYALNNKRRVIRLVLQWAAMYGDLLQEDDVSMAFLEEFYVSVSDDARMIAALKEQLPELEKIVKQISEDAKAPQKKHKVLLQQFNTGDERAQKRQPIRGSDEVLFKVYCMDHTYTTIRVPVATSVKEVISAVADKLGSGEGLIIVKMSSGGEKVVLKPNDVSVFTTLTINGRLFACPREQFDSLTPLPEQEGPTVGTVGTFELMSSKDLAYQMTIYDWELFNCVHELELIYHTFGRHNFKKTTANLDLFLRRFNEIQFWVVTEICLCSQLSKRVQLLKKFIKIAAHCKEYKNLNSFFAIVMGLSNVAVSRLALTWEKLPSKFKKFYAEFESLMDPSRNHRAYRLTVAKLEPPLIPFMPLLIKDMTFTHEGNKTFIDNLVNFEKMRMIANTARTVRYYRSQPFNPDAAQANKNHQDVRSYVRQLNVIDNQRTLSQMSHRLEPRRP
compound,measurement,setting,value
CC(=O)Nc1cccc(O)c1,Potency,[1],inactive
same,Potency,[2],inactive
OCCN1C[C@H](O)[C@@H](O)[C@H](O)[C@H]1CO,Potency,[1],inactive
same,Potency,[2],inactive
CN[C@@H]1[C@@H](O)[C@@H](O[C@@H]2[C@H](O)[C@H](O[C@H]3OC(CN)=CC[C@H]3N)[C@@H](N)C[C@H]2N)OCC1(C)O (stereo not given in full),Potency,[1],inactive
same,Potency,[2],inactive
NC(N)=NS(=O)(=O)c1ccc(N)cc1,Potency,[1],inactive
same,Potency,[2],inactive
CN(C(=O)c1c(O)c2ccccc2n(C)c1=O)c1ccccc1,Potency,[1],inactive
same,Potency,[2],inactive
COc1ccc2cc(CCC(C)=O)ccc2c1,Potency,[1],inactive
same,Potency,[2],inactive
same,outcome,[3],inactive
same,outcome,[4],inactive
same,outcome,[5],inactive
same,Potency,[6],8.79 µM (active) and inactive
same,outcome,[7],inactive
same,outcome,[8],inactive
O=C(O)CCCc1ccccc1,Potency,[1],inactive
same,Potency,[2],inactive
same,outcome,[8],inactive
CN/C(=C\[N+](=O)[O-])NCCSCc1csc(CN(C)C)n1,Potency,[1],inactive
same,Potency,[2],inactive
NCc1ccc(S(N)(=O)=O)cc1,outcome,[8],inactive
same,outcome,[9],inactive
O=C(O)[C@@H]1[C@H]2C[C@H]3c4[nH]c5ccccc5c4CCN3C[C@@H]2CC[C@@H]1O,Potency,[1],inactive
same,Potency,[2],inactive
CC(=O)N[C@H]1[C@H]([C@H](O)[C@H](O)CO)OC(C(=O)O)=C[C@@H]1N=C(N)N,Potency,[1],inactive
same,Potency,[2],inactive
same,outcome,[8],inactive
CCOC(N)=O,Potency,[1],inactive
same,Potency,[2],inactive
Cc1c(NC(C)C)c(=O)n(-c2ccccc2)n1C,Potency,[1],inactive
same,Potency,[2],inactive
C=CCOc1ccccc1OCC(O)CNC(C)C (stereo not given),outcome,[8],inactive
CCCNC(C)(C)COC(=O)c1ccccc1,Potency,[1],inactive
same,Potency,[2],inactive
O=C1c2cccc(O)c2C(=O)c2c(O)cccc21,Potency,[1],inactive
same,Potency,[2],inactive
same,outcome,[8],inactive
CC(=O)OCC(=O)[C@@]1(O)CC[C@H]2[C@@H]3CCC4=CC(=O)C=C[C@]4(C)[C@@]3(F)[C@@H](O)C[C@@]21C,Potency,[2],21.1 nM (active)
NC(=O)NC1NC(=O)NC1=O (stereo not given),Potency,[1],inactive
same,Potency,[2],inactive
same,outcome,[3],inactive
same,outcome,[4],inactive
same,outcome,[5],inactive
same,Potency,[6],inactive
COc1ccc(C(=O)NCc2ccc(OCCN(C)C)cc2)cc1OC,Potency,[1],inactive
same,Potency,[2],inactive
CCN(CC)S(=O)(=O)c1ccc(C(=O)O)cc1,Potency,[1],inactive
same,Potency,[2],inactive
Cc1c(C(=O)NCCO)[n+](=O)c2ccccc2n1[O-],Potency,[1],inactive
same,Potency,[2],inactive
CCOC(=O)OC(C)OC(=O)[C@@H]1N2C(=O)[C@@H](NC(=O)[C@H](N)c3ccccc3)[C@H]2SC1(C)C (stereo not given in full),Potency,[1],inactive
same,Potency,[2],inactive
CN1CC(=O)NC1=N,Potency,[1],inactive
same,Potency,[2],inactive
O=C(O)CCCCC1CCSS1 (stereo not given),Potency,[1],inactive
same,Potency,[2],inactive
same,outcome,[8],inactive
